Screening results: PubChem BioAssay, several laboratories
Rows were chosen to be rich in hits. Some 21% of all compounds tested hit in one or more screens of this group.
CYP2C19 inh = blockers of cytochrome P450 2C19 activity – biochemical, luminescence, ADME assay, primary screen. P33261. CYP2C19 Supersomes, luciferin-H EGE luminescence, 30 min. inhibition, % at 5 µM. 96,000 compounds, 21% hits. AID 778, 2007;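 active = CYP2C19 inhibition above a set limit at 5 µM in the primary screen, cut at about 50% in these data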;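 also: plate controls were negative control wells for no effect and 2.5 mM tranylcypromine positive control for full effect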
CYP2C19 activ = human CYP2C19 activators, primary screen, biochemical, luminescence. activation factor at 5 µM. recombinant CYP2C19, luciferin-H EGE luminescence; stronger effect = higher value; 0 = fully inhibited enzyme, 1 = untreated enzyme. 96,000 tested, under 10 active;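 active = activation factor of at least 2 at 5 µM in the primary screen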;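 also: 0 = wells with 2.5 mM tranylcypromine and 1 = vehicle-only wells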
CYP2C9 activ = human CYP2C9 activators, primary screen, biochemical, luminescence | AID 1024, 2008 | 96,000 compounds, 1.4% hits | activation factor at 5 µM | recombinant CYP2C9, luciferin-H conversion; stronger effect = higher value; factor 1 = untreated enzyme, 0 = blocked;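 active = activation factor of 2 or more for CYP2C9 at a 5 µM dose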;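 also: 0 = sulfaphenazole-blocked wells and 1 = vehicle-only wells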
Target sequence (P11712 whole entry, looked up): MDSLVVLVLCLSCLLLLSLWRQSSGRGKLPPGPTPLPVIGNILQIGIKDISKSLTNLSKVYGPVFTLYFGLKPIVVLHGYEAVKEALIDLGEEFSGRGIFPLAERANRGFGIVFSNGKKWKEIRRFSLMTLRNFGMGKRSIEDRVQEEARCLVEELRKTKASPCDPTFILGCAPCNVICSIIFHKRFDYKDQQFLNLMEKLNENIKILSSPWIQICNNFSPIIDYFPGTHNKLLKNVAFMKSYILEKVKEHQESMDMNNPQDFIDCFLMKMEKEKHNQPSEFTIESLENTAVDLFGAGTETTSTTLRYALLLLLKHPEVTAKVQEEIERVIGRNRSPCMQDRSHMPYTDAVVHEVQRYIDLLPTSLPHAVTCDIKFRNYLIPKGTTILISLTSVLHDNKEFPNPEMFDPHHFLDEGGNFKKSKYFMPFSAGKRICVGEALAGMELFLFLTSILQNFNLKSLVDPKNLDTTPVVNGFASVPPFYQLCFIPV
MRP resist rev = reversal of MRP1-mediated doxorubicin resistance, primary screen, H69AR cells, doxorubicin co-treatment. H69AR cells + 2 uM doxorubicin, CellTiter-Glo, 72 h. differential viability (reversal), % at 10 µM. 85,000 compounds, 0.04% hits;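 active = viability drop by adding the cancer drug above about 55%, with treated viability meeting a 40% cutoff, limit read from the data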;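 also: viability without doxorubicin minus viability with 2 µM doxorubicin for each compound; larger differential means the compound sensitizes cells more to doxorubicin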
CYP2C9 inhib = blockers of cytochrome P450 2C9 activity – biochemical, luminescence, ADME assay, primary screen. AID 777, 2007. CYP2C9 Supersomes, luciferin-H conversion. 96,000 compounds, 20% hits. inhibition, % at 5 µM;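 active = blocking of liver enzyme CYP2C9 beyond about 50% at 5 µM, limit read from the data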
MRP-1 activ = H69AR viability gain despite doxorubicin, primary screen, MRP-1 activator project, H69AR cells, CellTiter-Glo; viability rescue; viability increase, % at 10 µM; 140,000 compounds, 0.61% hits;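 active = viability gain under doxorubicin at or above a set limit, the compound median plus 3 SD, cut at about 4.7% in these data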;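 also: MRP-1 overexpressing cells given doxorubicin 25 µM after compound pretreatment; 18-22 h compound pretreatment then 72 h with doxorubicin before readout; 0% = doxorubicin-only wells and 100% = vehicle-treated cells without doxorubicin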
Starred values were filed as active, the others as inactive; · = no result shown.

SMILES	CYP2C19 inh	CYP2C19 activ	CYP2C9 activ	MRP resist rev	CYP2C9 inhib	MRP-1 activ
COCCNC(=O)c1c(N)n(Cc2ccco2)c2nc3ccccc3nc12	9.6	0.9	0.7	-25.4	27.2	-3.9
COc1ccc(-n2c(O)c(C(C)=NC3CC3)c(=O)[nH]c2=O)cc1	30.7	0.7	1.2	6.4	-15.9	-0.2
CCCCCc1nc2c(c(=O)c3ccccc3n2C)c(=O)n1C1CCCCCC1	·	·	·	·	·	-5.8
CN(CCc1ccccc1)Cc1ccccc1[N+](=O)[O-]	90.9*	0.1	0.2	8.3	75.7*	0.3
CN1C(=O)C(=Cc2ccccc2Oc2ccc(Cl)c(F)c2)C(=O)N(C)C1=O	7.3	0.9	0.4	·	56.6*	-0.4
CCCCOCCCn1c(N)c(C(=O)OC(C)COC)c2nc3ccccc3nc21 (configuration not stated)	·	·	·	-15.5	·	-4.0
Oc1ccc(Cl)cc1CN1CCN(Cc2ccccc2)CC1	90.2*	0.1	0.4	4.5	56.3*	-2.9
Cc1ccc(C(=O)Nc2ccc(-n3ccnc3P(=O)(O)c3ccccc3)cc2)cc1	-11.5	1.1	1.1	3.3	-10.5	-0.1
COc1ccccc1N1C(=O)NC(=O)C2(Cc3cc(C)ccc3N(C)C2)C1=O (configuration not stated)	43.1	0.6	0.3	-12.9	68.1*	-0.8
Cc1cc(C(=O)N2CCC3(CC2)OCCO3)cs1	74.1*	0.3	1.1	·	-8.1	-1.2
Oc1ccc(/C=N/NP(=S)(c2ccccc2)c2ccccc2)cc1	79.3*	0.2	0.1	·	85.5*	-0.8
Cc1cccc(C2=NCC(=O)N(CC(=O)NCc3ccco3)c3sc4c(c32)CCCC4)c1	50.7*	0.5	0.4	-20.2	59.1*	-1.0
COc1ccccc1-n1c(O)c(C=Nc2c(C)n(C)n(-c3ccccc3)c2=O)c(=O)[nH]c1=O	-1.0	1	1.1	-10.5	-12.6	0.0
COc1ccc(C2=NCC(=O)N(CC(=O)NCc3ccco3)c3sc4c(c32)CCCC4)cc1	16.1	0.8	0.9	-7.1	12.3	-1.3
O=S(=O)(c1ccccc1)N1CN2CCN(C2)C1	6.4	0.9	0.9	41.0	5.1	-2.0
c1ccc2c(CCNCc3ccc4c(c3)OCO4)c[nH]c2c1	·	·	·	5.8	·	-5.1
Clc1ccccc1CN1CCN(c2ccccc2Cl)CC1	44.5	0.6	0.9	-1.5	14.0	0.1
CCOC(=O)C1=C(C)OC(N)=C(C#N)C12C(=O)Nc1ccc(C)cc12 (configuration not stated)	15.3	0.8	1	13.9	0.5	-2.6
Cc1cc(C(=O)N=Nc2c(O)n(C)c3ccccc23)c(C)o1	·	·	·	·	·	-1.8
COCCCn1c(N)c(C(=O)OC(C)COC)c2nc3ccccc3nc21 (configuration not stated)	30.6	0.7	0.4	-6.5	58.6*	-3.8
CCC(C)(C)n1nnnc1CN1CCC(n2c(C)nc3cc(C(F)(F)F)ccc32)CC1	·	·	·	-4.1	·	-3.6
Cc1ccc(-n2c(-c3cccs3)nc3ccccc3c2=O)cc1	35.7	0.6	0.4	·	57.9*	-0.7
O=c1[nH]c(=S)n(Cc2ccc(F)cc2)c(O)c1/C=N/N1CCCCCC1	·	·	·	·	·	-0.8
CC1(C)COC(Nc2cccc(Cl)c2)=N1	11.5	0.9	0.2	-18.5	76.2*	-2.8
CCC(C)OC(=O)c1c(N)n(Cc2cccs2)c2nc3ccccc3nc12 (configuration not stated)	9.6	0.9	0.9	-5.2	14.3	-1.9
SMILES	CYP2C19 inh	CYP2C19 activ	CYP2C9 activ	MRP resist rev	CYP2C9 inhib	MRP-1 activ
CC(C)(C)P(=O)(c1ccncc1)N1CCCC1 (configuration not stated)	4.3	1	0.7	-2.2	35.0	-2.9
CCC(=O)N1N=C2C3CCN(CC3)C2C1c1ccc(C)cc1 (configuration not stated)	·	·	·	·	·	-1.5
O=P1(Nc2cccnc2)COc2ccccc2OC1	11.8	0.9	1	-14.4	-0.5	-0.2
COc1cc(-n2c(=S)[nH]c3ccccc3c2=O)c(Cl)cc1Cl	90.5*	0.1	0.4	·	57.8*	-5.2
Cc1ccc(C(=O)C2(C)N(O)C(C)C(c3cccs3)=[N+]2[O-])cc1 (configuration not stated)	29.9	0.7	0.4	·	56.0*	-1.7
CN1C2CCC1CC(OC(=O)c1ccc(Cl)cc1)(C(=O)O)C2 (configuration not stated)	·	·	·	·	·	-3.1
CCC(C)NC(=O)c1c(N)n(CCCOC)c2nc3ccccc3nc12 (configuration not stated)	68.9*	0.3	0.1	-32.0	87.5*	-4.1
Cc1ccc(O)c(CN2CCN(c3ccccc3)CC2)c1	92.7*	0.1	0.3	12.8	72.0*	-1.1
c1ccc2c(CNC3CCCCCC3)c[nH]c2c1	22.1	0.8	0.9	-3.9	8.0	-1.8
Cc1ccc2c(c1)CC1(CN2C)C(=O)NC(=O)N(c2ccccc2C)C1=O (configuration not stated)	13.4	0.9	0.7	7.7	31.6	-0.1
COc1ccc(CN2CCCCC2c2cccnc2)cc1C (configuration not stated)	80.0*	0.2	0.9	2.1	14.7	0.7
COc1cc(/C=N/NP(=S)(c2ccccc2)c2ccccc2)ccc1O	42.4	0.6	0.2	12.8	81.7*	-1.7
CCC(C)NC(=O)c1c(N)n(Cc2ccc3c(c2)OCO3)c2nc3ccccc3nc12 (configuration not stated)	8.7	0.9	0.3	·	67.1*	-5.8
O=c1[nH]c(CN2CC=C(c3ccccc3)CC2)nc2cc(C(F)(F)F)ccc12	39.3	0.6	0.2	6.6	79.4*	-1.5
FC(F)(F)c1ccccc1CN1CCN(Cc2ccccc2)CC1	68.7*	0.3	0.9	·	12.1	-2.2
C=CCn1c(O)c(C(C)=NCCO)c(=O)[nH]c1=O	-1.9	1	1	·	4.9	-1.4
O=C(c1cc(Br)ccc1Cl)N1CCC2(CC1)OCCO2	97.5*	0	0.5	18.2	54.0*	-1.6
COc1cc(/C=N/NC(=O)CN2CC(c3ccccc3)CC2=O)ccc1OC(=O)N(C)C (configuration not stated)	-2.8	1	1.2	·	-24.0	-0.1
CC(=NCCCN1CCOCC1)c1c(O)[nH]c(=O)[nH]c1=O	2.9	1	1	11.0	2.8	-0.7
CCOC(=O)c1c(C)n(Cc2ccccc2)c2ccc(OCC(O)CN3C(=O)CNC3=O)cc12 (configuration not stated)	68.5*	0.3	0.1	-21.7	87.4*	-1.3
CN1C(=O)C(=Cc2ccc(N3CCOCC3)o2)C(=O)N(C)C1=O	·	·	·	·	·	0.1
C(#CCN1CCOCC1)COCC#Cc1ccccc1	59.8*	0.4	1	3.5	-3.1	-0.6
